Several values for one entry are separate records, joined by “and”; a condition that tells them apart may be missing. Equal entries are not always repeated. The whole screen tested about 5,500 compounds, of which about 2,000 (36%) were called active. Not shown: some 18% with an inconclusive outcome. Cut-off read from the data, not from the text of the source: active = normalized growth mostly below about 0.91 (no sharp cut-off); inconclusive = no clear call, values can overlap the other calls; inactive = mostly above about 0.92. The list shows a part of the results.
Assay: chemical genetic growth profiling, strain panel (AID 1159580);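 note: tested at 20 µM; growth read once vehicle control cultures reached saturation at 30 °C; 1 = growth at the plate median or of vehicle wells; lower values mean less growth of the strain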
Conditions: growth OD

Measured: normalized growth

CCCNC(C)C(=O)Nc1ccccc1C (stereo unspecified)
inactive: S. cerevisiae deletion strains, locus YJR066W, strain TOR1, active compounds read low 0.979 | S. cerevisiae deletion strains, locus YJR075W, strain HOC1, active compounds read low 1.01 | S. cerevisiae deletion strains, locus YKL009W, strain mrt4, active compounds read low 1 | S. cerevisiae deletion strains, locus YKL068W, active compounds read low 0.99 | S. cerevisiae deletion strains, locus YKL085W, strain MDH1 (second series), active compounds read low 1 | S. cerevisiae deletion strains, locus YKL085W, strain MDH1, active compounds read low 1 | S. cerevisiae deletion strains, locus YKL160W, strain elf1, active compounds read low 1.01 | S. cerevisiae deletion strains, locus YKL190W, strain CNB1, active compounds read low 1 | S. cerevisiae deletion strains, locus YKR001C, strain vps1, active compounds read low 1 | S. cerevisiae deletion strains, locus YKR026C, strain gcn3, active compounds read low 1 | S. cerevisiae deletion strains, locus YKR091W, strain srl3, active compounds read low 1 | S. cerevisiae deletion strains, locus YLL001W, strain dnm1, active compounds read low 1.01 | S. cerevisiae deletion strains, locus YLL026W, active compounds read low 1.01 | S. cerevisiae deletion strains, locus YLL041C, strain sdh2, active compounds read low 0.997 | S. cerevisiae deletion strains, locus YLR027C, strain aat2, active compounds read low 1.01 | S. cerevisiae deletion strains, locus YLR039C, strain RIC1, active compounds read low 1.03 | S. cerevisiae deletion strains, locus YLR058C, strain SHM2, active compounds read low 1.01 | S. cerevisiae deletion strains, locus YLR102C, strain apc9, active compounds read low 0.989 | S. cerevisiae deletion strains, locus YLR113W, strain HOG1, active compounds read low 1.09 | S. cerevisiae deletion strains, locus YLR221C, strain rsa3, active compounds read low 0.988 | S. cerevisiae deletion strains, locus YLR258W, strain gsy2, active compounds read low 0.999 | S. cerevisiae deletion strains, locus YLR262C, strain YPT6 (second series), active compounds read low 1.02 | S. cerevisiae deletion strains, locus YLR262C, strain YPT6, active compounds read low 1.07 | S. cerevisiae deletion strains, locus YLR268W, strain sec22, active compounds read low 0.989 | S. cerevisiae deletion strains, locus YLR320W, strain mms22, active compounds read low 1.01 | S. cerevisiae deletion strains, locus YLR330W, strain CHS5, active compounds read low 1.01 | S. cerevisiae deletion strains, locus YLR342W, strain FKS1 (second series), active compounds read low 0.996 | S. cerevisiae deletion strains, locus YLR342W, strain FKS1, active compounds read low 1.01 | S. cerevisiae deletion strains, locus YLR357W, strain rsc2, active compounds read low 0.981 | S. cerevisiae deletion strains, locus YLR370C, strain arc18, active compounds read low 1.01 | S. cerevisiae deletion strains, locus YLR371W, strain rom2, active compounds read low 0.983 | S. cerevisiae deletion strains, locus YLR384C, strain iki3, active compounds read low 1.01 | S. cerevisiae deletion strains, locus YLR418C, strain cdc73, active compounds read low 0.967 | S. cerevisiae deletion strains, locus YML016C, strain PPZ1, active compounds read low 1.01 | S. cerevisiae deletion strains, locus YML032C, strain rad52, active compounds read low 0.987 | S. cerevisiae deletion strains, locus YML120C, strain ndi1, active compounds read low 1 | S. cerevisiae deletion strains, locus YML124C, strain tub3, active compounds read low 0.989 | S. cerevisiae deletion strains, locus YMR058W, strain fet3, active compounds read low 1 | S. cerevisiae deletion strains, locus YMR078C, strain ctf18, active compounds read low 0.993 | S. cerevisiae deletion strains, locus YMR125W, strain sto1, active compounds read low 1.02 | S. cerevisiae deletion strains, locus YMR129W, active compounds read low 1 | S. cerevisiae deletion strains, locus YMR205C, strain PFK2, active compounds read low 1 | S. cerevisiae deletion strains, locus YMR223W, strain ubp8, active compounds read low 0.972 | S. cerevisiae deletion strains, locus YMR231W, strain pep5, active compounds read low 1.01 | S. cerevisiae deletion strains, locus YMR263W, strain SAP30, active compounds read low 1 | S. cerevisiae deletion strains, locus YMR307W, strain GAS1, active compounds read low 0.949 | S. cerevisiae deletion strains, locus YNL067W, strain RPL9B, active compounds read low 1.02 | S. cerevisiae deletion strains, locus YNL071W, strain lat1, active compounds read low 1 | S. cerevisiae deletion strains, locus YNL153C, strain GIM3, active compounds read low 0.963 | S. cerevisiae deletion strains, locus YNL175C, strain NOP13, active compounds read low 1.01 | S. cerevisiae deletion strains, locus YNL183C, strain NPR1, active compounds read low 1 | S. cerevisiae deletion strains, locus YNL197C, strain WHI3, active compounds read low 1.04 | S. cerevisiae deletion strains, locus YNL209W, strain ssb2, active compounds read low 1 | S. cerevisiae deletion strains, locus YNL224C, strain SQS1, active compounds read low 0.989 | S. cerevisiae deletion strains, locus YNL233W, strain BNI4, active compounds read low 1.03 | S. cerevisiae deletion strains, locus YNL248C, strain rpa49, active compounds read low 1.01 | S. cerevisiae deletion strains, locus YNL250W, strain rad50, active compounds read low 0.983 | S. cerevisiae deletion strains, locus YNL271C, strain bni1, active compounds read low 0.996 | S. cerevisiae deletion strains, locus YNL298W, strain CLA4, active compounds read low 0.985 | S. cerevisiae deletion strains, locus YNL307C, strain MCK1, active compounds read low 0.998 | S. cerevisiae deletion strains, locus YNL322C, strain KRE1 (second series), active compounds read low 1 | S. cerevisiae deletion strains, locus YNL322C, strain KRE1, active compounds read low 1 and 1.02 | S. cerevisiae deletion strains, locus YNR049C, strain mso1, active compounds read low 1.01 | S. cerevisiae deletion strains, locus YNR052C, strain pop2, active compounds read low 0.998 | S. cerevisiae deletion strains, locus YOL006C, strain TOP1, active compounds read low 1.04 | S. cerevisiae deletion strains, locus YOL012C, strain htz1 0.66 | S. cerevisiae deletion strains, locus YOL147C, strain pex11, active compounds read low 0.979 | S. cerevisiae deletion strains, locus YOR001W, strain rrp6, active compounds read low 0.994 | S. cerevisiae deletion strains, locus YOR061W, strain CKA2, active compounds read low 1.02 | S. cerevisiae deletion strains, locus YOR069W, strain VPS5, active compounds read low 1 | S. cerevisiae deletion strains, locus YOR070C, strain gyp1, active compounds read low 1 | S. cerevisiae deletion strains, locus YOR080W, strain dia2, active compounds read low 0.999 | S. cerevisiae deletion strains, locus YOR083W, strain WHI5 (second series), active compounds read low 1.01 | S. cerevisiae deletion strains, locus YOR083W, strain WHI5, active compounds read low 1 | S. cerevisiae deletion strains, locus YOR106W, strain vam3, active compounds read low 1 | S. cerevisiae deletion strains, locus YOR136W, strain idh2, active compounds read low 0.992 | S. cerevisiae deletion strains, locus YOR144C, strain elg1, active compounds read low 0.977 | S. cerevisiae deletion strains, locus YOR184W, strain ser1, active compounds read low 0.968 | S. cerevisiae deletion strains, locus YOR231W, strain MKK1, active compounds read low 1.09 | S. cerevisiae deletion strains, locus YOR265W, strain rbl2, active compounds read low 1.01 | S. cerevisiae deletion strains, locus YOR270C, strain vph1, active compounds read low 0.987 | S. cerevisiae deletion strains, locus YOR290C, strain snf2, active compounds read low 0.992 | S. cerevisiae deletion strains, locus YOR316C, strain cot1, active compounds read low 0.998 | S. cerevisiae deletion strains, locus YPL051W, strain arl3, active compounds read low 1 | S. cerevisiae deletion strains, locus YPL055C, strain LGE1, active compounds read low 1 | S. cerevisiae deletion strains, locus YPL078C, strain atp4, active compounds read low 0.999 | S. cerevisiae deletion strains, locus YPL106C, strain sse1, active compounds read low 0.989 | S. cerevisiae deletion strains, locus YPL240C, strain hsp82, active compounds read low 1.01 | S. cerevisiae deletion strains, locus YPL241C, strain CIN2, active compounds read low 1.01 | S. cerevisiae deletion strains, locus YPL256C, strain CLN2, active compounds read low 1.09 | S. cerevisiae deletion strains, locus YPR119W, strain clb2, active compounds read low 0.99 | S. cerevisiae deletion strains, locus YPR141C, strain kar3, active compounds read low 0.984 | S. cerevisiae deletion strains, locus YPR163C, strain tif3, active compounds read low 0.99 | S. cerevisiae deletion strains, locus YPR167C, strain met16, active compounds read low 0.994 | S. cerevisiae deletion strains, strain wtn01, active compounds read low 0.993 | S. cerevisiae strains, strain wild type, active compounds read low 1.01
